In PMC12820563, “FoxP3 forms a head-to-head dimer in vivo and stabilizes its multimerization on adjacent microsatellites”:
In all, about 16,000 sequences were measured (“rpm ratio (pull-down/input)”: median about 0.5, highest 2% from about 5.5 on). What follows is part of a selection rich in the highest values, with near analogues and random picks from the rest.

Each sequence was assayed against T1, MBP-FoxP3dN (Mus musculus, UniProt Q99JB6 188-423) (assay: PD-seq (MBP pull-down with sequencing); 20 mM Tris-HCl pH 7.5, 100 mM NaCl, 1.5 mM MgCl2, 0.4 uM protein, 0.1 uM dsDNA library, 30 min, room temperature, amylose pull-down; high values mean tight binding). Conditions: protein: recombinant; tags: His6-MBP; chain copies: 2; dsDNA, one strand shown.
T1 sequence: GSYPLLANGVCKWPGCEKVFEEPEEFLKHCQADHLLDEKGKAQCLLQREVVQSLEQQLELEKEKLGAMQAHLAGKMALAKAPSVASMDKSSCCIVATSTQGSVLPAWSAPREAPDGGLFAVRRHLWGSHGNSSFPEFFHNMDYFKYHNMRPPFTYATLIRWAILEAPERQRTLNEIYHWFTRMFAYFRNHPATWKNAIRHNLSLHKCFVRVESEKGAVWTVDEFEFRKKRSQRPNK
Procedure, shortened: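 Binding is given as reads-per-million enrichment, pull-down over input, with replicates pooled. The bait was an N-terminus-lacking mouse FoxP3 or FoxP1 fragment with a His6-MBP tag, expressed in E. coli and used at 0.4 µM with 0.1 µM Klenow-filled degenerate double-stranded DNA library for 30 min at room temperature in Tris pH 7.5 buffer with NaCl and MgCl2. Amylose resin pull-down with three washes was followed by proteinase K release, PCR barcoding and Illumina sequencing.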

Sequence | binding signal
GATGATTGTTCTCCCAGCTGATGAATTCTATTAATCGAGTAAACAAATTTTCCTAATCTTTCTGTTCAAGCGCCATCTAC | 0.561 RPM ratio (pull-down/input)
GATGATTGTTCTCCCAGCTGATGAATTTGCTTTTTCGAGTAAACAAATTTTCCTAATCTTTCTGTTCAAGCGCCATCTAC | 5.38 RPM ratio (pull-down/input)
GATGATTGTTCTCCCAGCTGATGAATTTTGTGCTTCGAGTAAACAAATTTTCCTAATCTTTCTGTTCAAGCGCCATCTAC | 1.87 RPM ratio (pull-down/input)
GATGATTGTTCTCCCAGCTGATGAATTCTCCGCCTCGAGTAAACAAATTTTCCTAATCTTTCTGTTCAAGCGCCATCTAC | 0.428 RPM ratio (pull-down/input)
GATGATTGTTCTCCCAGCTGATGAATTCAACACCTCGAGTAAACAAATTTTCCTAATCTTTCTGTTCAAGCGCCATCTAC | 0.553 RPM ratio (pull-down/input)
GATGATTGTTCTCCCAGCTGATGAATTAGCTGATTCGAGTAAACAAATTTTCCTAATCTTTCTGTTCAAGCGCCATCTAC | 1.17 RPM ratio (pull-down/input)
GATGATTGTTCTCCCAGCTGATGAATTTTTTTAGTCGAGTAAACAAATTTTCCTAATCTTTCTGTTCAAGCGCCATCTAC | 0.273 RPM ratio (pull-down/input)
GATGATTGTTCTCCCAGCTGATGAATTCAGTATATCGAGTAAACAAATTTTCCTAATCTTTCTGTTCAAGCGCCATCTAC | 2.12 RPM ratio (pull-down/input)
GATGATTGTTCTCCCAGCTGATGAATTGTAATGCTCGAGTAAACAAATTTTCCTAATCTTTCTGTTCAAGCGCCATCTAC | 1.07 RPM ratio (pull-down/input)
GATGATTGTTCTCCCAGCTGATGAATTAGTCGAGTCGAGTAAACAAATTTTCCTAATCTTTCTGTTCAAGCGCCATCTAC | 0.367 RPM ratio (pull-down/input)
GATGATTGTTCTCCCAGCTGATGAATTCGTAGCATCGAGTAAACAAATTTTCCTAATCTTTCTGTTCAAGCGCCATCTAC | 1.31 RPM ratio (pull-down/input)
GATGATTGTTCTCCCAGCTGATGAATTTCTGTCCTCGAGTAAACAAATTTTCCTAATCTTTCTGTTCAAGCGCCATCTAC | 0.313 RPM ratio (pull-down/input)
GATGATTGTTCTCCCAGCTGATGAATTCTTTTGATCGAGTAAACAAATTTTCCTAATCTTTCTGTTCAAGCGCCATCTAC | 0.285 RPM ratio (pull-down/input)
GATGATTGTTCTCCCAGCTGATGAATTGACAATGTCGAGTAAACAAATTTTCCTAATCTTTCTGTTCAAGCGCCATCTAC | 0.506 RPM ratio (pull-down/input)
GATGATTGTTCTCCCAGCTGATGAATTGGTGTGGTCGAGTAAACAAATTTTCCTAATCTTTCTGTTCAAGCGCCATCTAC | 1.32 RPM ratio (pull-down/input)
GATGATTGTTCTCCCAGCTGATGAATTTTGCAACTCGAGTAAACAAATTTTCCTAATCTTTCTGTTCAAGCGCCATCTAC | 6.24 RPM ratio (pull-down/input)
GATGATTGTTCTCCCAGCTGATGAATTGCGCATGTCGAGTAAACAAATTTTCCTAATCTTTCTGTTCAAGCGCCATCTAC | 6.5 RPM ratio (pull-down/input)
GATGATTGTTCTCCCAGCTGATGAATTGCTTATTTCGAGTAAACAAATTTTCCTAATCTTTCTGTTCAAGCGCCATCTAC | 2.46 RPM ratio (pull-down/input)
GATGATTGTTCTCCCAGCTGATGAATTAGCGCATTCGAGTAAACAAATTTTCCTAATCTTTCTGTTCAAGCGCCATCTAC | 7.23 RPM ratio (pull-down/input)
GATGATTGTTCTCCCAGCTGATGAATTGGGCCGGTCGAGTAAACAAATTTTCCTAATCTTTCTGTTCAAGCGCCATCTAC | 0.372 RPM ratio (pull-down/input)
GATGATTGTTCTCCCAGCTGATGAATTTGGGTCATCGAGTAAACAAATTTTCCTAATCTTTCTGTTCAAGCGCCATCTAC | 0.724 RPM ratio (pull-down/input)

Sequence | binding signal
GATGATTGTTCTCCCAGCTGATGAATTATGTTTCTCGAGTAAACAAATTTTCCTAATCTTTCTGTTCAAGCGCCATCTAC | 4.18 RPM ratio (pull-down/input)
GATGATTGTTCTCCCAGCTGATGAATTCTAGCCTTCGAGTAAACAAATTTTCCTAATCTTTCTGTTCAAGCGCCATCTAC | 1.89 RPM ratio (pull-down/input)
GATGATTGTTCTCCCAGCTGATGAATTCGTTTCCTCGAGTAAACAAATTTTCCTAATCTTTCTGTTCAAGCGCCATCTAC | 1.76 RPM ratio (pull-down/input)
GATGATTGTTCTCCCAGCTGATGAATTTTTTGACTCGAGTAAACAAATTTTCCTAATCTTTCTGTTCAAGCGCCATCTAC | 0.273 RPM ratio (pull-down/input)
GATGATTGTTCTCCCAGCTGATGAATTAAAGAATTCGAGTAAACAAATTTTCCTAATCTTTCTGTTCAAGCGCCATCTAC | 0.677 RPM ratio (pull-down/input)
GATGATTGTTCTCCCAGCTGATGAATTTCATAACTCGAGTAAACAAATTTTCCTAATCTTTCTGTTCAAGCGCCATCTAC | 0.332 RPM ratio (pull-down/input)
GATGATTGTTCTCCCAGCTGATGAATTATGCCTCTCGAGTAAACAAATTTTCCTAATCTTTCTGTTCAAGCGCCATCTAC | 6.22 RPM ratio (pull-down/input)
GATGATTGTTCTCCCAGCTGATGAATTTGTGTAGTCGAGTAAACAAATTTTCCTAATCTTTCTGTTCAAGCGCCATCTAC | 6.14 RPM ratio (pull-down/input)
GATGATTGTTCTCCCAGCTGATGAATTGTGTCGTTCGAGTAAACAAATTTTCCTAATCTTTCTGTTCAAGCGCCATCTAC | 2.73 RPM ratio (pull-down/input)
GATGATTGTTCTCCCAGCTGATGAATTTGGTTGGTCGAGTAAACAAATTTTCCTAATCTTTCTGTTCAAGCGCCATCTAC | 2.96 RPM ratio (pull-down/input)
GATGATTGTTCTCCCAGCTGATGAATTATGTTATTCGAGTAAACAAATTTTCCTAATCTTTCTGTTCAAGCGCCATCTAC | 7.23 RPM ratio (pull-down/input)
GATGATTGTTCTCCCAGCTGATGAATTCTTGGGATCGAGTAAACAAATTTTCCTAATCTTTCTGTTCAAGCGCCATCTAC | 0.227 RPM ratio (pull-down/input)
GATGATTGTTCTCCCAGCTGATGAATTGGTTGTGTCGAGTAAACAAATTTTCCTAATCTTTCTGTTCAAGCGCCATCTAC | 5.42 RPM ratio (pull-down/input)
GATGATTGTTCTCCCAGCTGATGAATTCTTTGTTTCGAGTAAACAAATTTTCCTAATCTTTCTGTTCAAGCGCCATCTAC | 0.575 RPM ratio (pull-down/input)
GATGATTGTTCTCCCAGCTGATGAATTAGAGATCTCGAGTAAACAAATTTTCCTAATCTTTCTGTTCAAGCGCCATCTAC | 0.32 RPM ratio (pull-down/input)
GATGATTGTTCTCCCAGCTGATGAATTGTTATTATCGAGTAAACAAATTTTCCTAATCTTTCTGTTCAAGCGCCATCTAC | 5.54 RPM ratio (pull-down/input)
GATGATTGTTCTCCCAGCTGATGAATTATCTGTATCGAGTAAACAAATTTTCCTAATCTTTCTGTTCAAGCGCCATCTAC | 0.545 RPM ratio (pull-down/input)
GATGATTGTTCTCCCAGCTGATGAATTCACTTGTTCGAGTAAACAAATTTTCCTAATCTTTCTGTTCAAGCGCCATCTAC | 1.02 RPM ratio (pull-down/input)
GATGATTGTTCTCCCAGCTGATGAATTTATTGATTCGAGTAAACAAATTTTCCTAATCTTTCTGTTCAAGCGCCATCTAC | 5.78 RPM ratio (pull-down/input)
GATGATTGTTCTCCCAGCTGATGAATTCAGTTCGTCGAGTAAACAAATTTTCCTAATCTTTCTGTTCAAGCGCCATCTAC | 0.758 RPM ratio (pull-down/input)
GATGATTGTTCTCCCAGCTGATGAATTACTGAGCTCGAGTAAACAAATTTTCCTAATCTTTCTGTTCAAGCGCCATCTAC | 0.258 RPM ratio (pull-down/input)

Sequence | binding signal
GATGATTGTTCTCCCAGCTGATGAATTCCTATTGTCGAGTAAACAAATTTTCCTAATCTTTCTGTTCAAGCGCCATCTAC | 0.764 RPM ratio (pull-down/input)
GATGATTGTTCTCCCAGCTGATGAATTCATTTGTTCGAGTAAACAAATTTTCCTAATCTTTCTGTTCAAGCGCCATCTAC | 3.73 RPM ratio (pull-down/input)
GATGATTGTTCTCCCAGCTGATGAATTCACAGCATCGAGTAAACAAATTTTCCTAATCTTTCTGTTCAAGCGCCATCTAC | 0.801 RPM ratio (pull-down/input)
GATGATTGTTCTCCCAGCTGATGAATTCTGCTGTTCGAGTAAACAAATTTTCCTAATCTTTCTGTTCAAGCGCCATCTAC | 3.41 RPM ratio (pull-down/input)
GATGATTGTTCTCCCAGCTGATGAATTTGATTATTCGAGTAAACAAATTTTCCTAATCTTTCTGTTCAAGCGCCATCTAC | 4.96 RPM ratio (pull-down/input)
GATGATTGTTCTCCCAGCTGATGAATTTACAGGCTCGAGTAAACAAATTTTCCTAATCTTTCTGTTCAAGCGCCATCTAC | 0.441 RPM ratio (pull-down/input)
GATGATTGTTCTCCCAGCTGATGAATTCCGACTCTCGAGTAAACAAATTTTCCTAATCTTTCTGTTCAAGCGCCATCTAC | 2.16 RPM ratio (pull-down/input)
GATGATTGTTCTCCCAGCTGATGAATTTCCGCATTCGAGTAAACAAATTTTCCTAATCTTTCTGTTCAAGCGCCATCTAC | 6.24 RPM ratio (pull-down/input)
GATGATTGTTCTCCCAGCTGATGAATTAACACCTTCGAGTAAACAAATTTTCCTAATCTTTCTGTTCAAGCGCCATCTAC | 0.408 RPM ratio (pull-down/input)
GATGATTGTTCTCCCAGCTGATGAATTTCCTCCCTCGAGTAAACAAATTTTCCTAATCTTTCTGTTCAAGCGCCATCTAC | 0.223 RPM ratio (pull-down/input)
GATGATTGTTCTCCCAGCTGATGAATTCTTTAGTTCGAGTAAACAAATTTTCCTAATCTTTCTGTTCAAGCGCCATCTAC | 0.297 RPM ratio (pull-down/input)
GATGATTGTTCTCCCAGCTGATGAATTTCAACGATCGAGTAAACAAATTTTCCTAATCTTTCTGTTCAAGCGCCATCTAC | 0.284 RPM ratio (pull-down/input)
GATGATTGTTCTCCCAGCTGATGAATTTTTTTTATCGAGTAAACAAATTTTCCTAATCTTTCTGTTCAAGCGCCATCTAC | 0.295 RPM ratio (pull-down/input)
GATGATTGTTCTCCCAGCTGATGAATTAAAGTGTTCGAGTAAACAAATTTTCCTAATCTTTCTGTTCAAGCGCCATCTAC | 0.592 RPM ratio (pull-down/input)
GATGATTGTTCTCCCAGCTGATGAATTGCAACTCTCGAGTAAACAAATTTTCCTAATCTTTCTGTTCAAGCGCCATCTAC | 2.79 RPM ratio (pull-down/input)
GATGATTGTTCTCCCAGCTGATGAATTAGTCCGCTCGAGTAAACAAATTTTCCTAATCTTTCTGTTCAAGCGCCATCTAC | 0.349 RPM ratio (pull-down/input)
GATGATTGTTCTCCCAGCTGATGAATTGTCCTACTCGAGTAAACAAATTTTCCTAATCTTTCTGTTCAAGCGCCATCTAC | 0.368 RPM ratio (pull-down/input)
GATGATTGTTCTCCCAGCTGATGAATTATTGTTTTCGAGTAAACAAATTTTCCTAATCTTTCTGTTCAAGCGCCATCTAC | 3.7 RPM ratio (pull-down/input)
GATGATTGTTCTCCCAGCTGATGAATTGTTGTCTTCGAGTAAACAAATTTTCCTAATCTTTCTGTTCAAGCGCCATCTAC | 5.62 RPM ratio (pull-down/input)
GATGATTGTTCTCCCAGCTGATGAATTCCACCCGTCGAGTAAACAAATTTTCCTAATCTTTCTGTTCAAGCGCCATCTAC | 0.242 RPM ratio (pull-down/input)
GATGATTGTTCTCCCAGCTGATGAATTTCTATTGTCGAGTAAACAAATTTTCCTAATCTTTCTGTTCAAGCGCCATCTAC | 0.631 RPM ratio (pull-down/input)
